Among the test systems are NCI-H23 lung; NCI-H226 lung; NCI-H322M lung; HOP-62 NSCLC; NCI-H460 lung; HOP-92 NSCLC; NCI-H522 lung; A549/ATCC NSCLC; 786-0 renal; DU-145 prostate; K-562 leukemia; MALME-3M melanoma; MDA-MB-231 breast; RXF 393 renal; SF-268 CNS; SF-539 CNS; UACC-257 melanoma; M14 melanoma; SF-295 CNS; COLO 205 colon.
Common to all, as to experiment: NCI-60 one-dose screen, 48 h (100 = growth as untreated, 0 = no growth, -100 = all killed)
Details in all cases: 10 µM unless noted

This is part of a sample that, as a whole, favours compounds with a hit. Of some 83,000 tested, about 20% had one in any assay.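 Single-dose data. Exposure time 48 hours. Values below 10 considered active.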 A number with no mark means an inactive call. Active and inactive are the calls of the source.

In the case of `COc1cc2c(cc1OC)C(=O)C(Br)CC2` (configuration not stated), the growth was 45.8% in the assay with NCI-H23 lung; 90.8% in the assay on NCI-H226 lung; 102% in the assay with NCI-H322M lung; 51% in the assay with HOP-62 NSCLC; 75% with NCI-H460 lung; 20.2% in the assay with HOP-92 NSCLC. In addition, the growth is -17.3% (active) in the assay with NCI-H522 lung; 80.1% in the assay with A549/ATCC NSCLC; 63.8% in the assay on 786-0 renal; 31.5% in the assay on DU-145 prostate; 16.5% in the assay with K-562 leukemia; 3.69% (active) in the assay on MALME-3M melanoma. For the same compound, the growth in the assay on MDA-MB-231 breast was 42.6%; with RXF 393 renal it was 40.8%; in the assay with SF-268 CNS it was 64.6%; with SF-539 CNS, 68.2%; in the assay on UACC-257 melanoma, 56.7%; in the assay with M14 melanoma, 32%.
Take `C=CCn1c(SCC(=O)Nc2ccc(/C(C)=N\O)cc2)nnc1-c1cc(-c2ccccc2)nc2ccccc12`: the growth in the assay on NCI-H23 lung is 38.9%; with NCI-H226 lung, 65.4%; in the assay with NCI-H322M lung it was 69.2%; in the assay with HOP-62 NSCLC it was 67.9%; with NCI-H460 lung it was 52.1%; with HOP-92 NSCLC, 99.5%. The growth with NCI-H522 lung is 41.6%; in the assay on A549/ATCC NSCLC, 43.9%; with 786-0 renal, 45.2%; in the assay on DU-145 prostate, 75%; in the assay with K-562 leukemia, 27.6%; with MALME-3M melanoma, 96.3%. In addition, the growth is 58.3% in the assay on MDA-MB-231 breast; 68.8% with RXF 393 renal; 62.8% in the assay on SF-268 CNS; 50.6% in the assay with SF-539 CNS; 75.6% in the assay on UACC-257 melanoma; 34% in the assay with M14 melanoma.
Take `CC(=O)c1cccc(Nc2ncnc3ccc(NC(=O)c4ccco4)cc23)c1`: the growth in the assay on NCI-H23 lung is 88.7%; in the assay with NCI-H226 lung, 87.6%; in the assay on NCI-H322M lung, 102%; with HOP-62 NSCLC, 113%; in the assay with NCI-H460 lung, 96.1%; in the assay on HOP-92 NSCLC it was 71.7%. Besides, the growth is 83.3% in the assay on NCI-H522 lung; 90.4% in the assay with A549/ATCC NSCLC; 89.5% with 786-0 renal; 86.9% with K-562 leukemia; 97.8% with MALME-3M melanoma; 88.4% in the assay on MDA-MB-231 breast. Also, the growth with RXF 393 renal is 80.6%; in the assay on SF-295 CNS it was 91.9%; with SF-539 CNS it was 103%; in the assay with UACC-257 melanoma, 94.7%; with M14 melanoma, 87.4%.
With `COc1cc2c(cc1I)-c1c(cc(OC)c(OC)c1OC)CC[C@@H]2NC(C)=O`, the growth with NCI-H23 lung is 4.9% (active); with NCI-H226 lung, 33.6%; in the assay on NCI-H322M lung, 61.6%; in the assay on HOP-62 NSCLC, 14.7%; in the assay with NCI-H460 lung, 1.44% (active); in the assay on HOP-92 NSCLC, 43.7%. In addition, the growth in the assay on NCI-H522 lung was -22.3% (active); in the assay on A549/ATCC NSCLC, 28.3%; in the assay with 786-0 renal, 16.4%; with K-562 leukemia it was 9.91% (active); in the assay with MALME-3M melanoma it was 72.4%; in the assay on MDA-MB-231 breast, -6.61% (active). The growth in the assay with RXF 393 renal is 29.8%; with SF-295 CNS, -1.65% (active); in the assay on SF-539 CNS it was -30.6% (active); in the assay on UACC-257 melanoma it was 56.7%; in the assay on M14 melanoma, -12.9% (active).
In the case of `COc1ccc(-c2nn(-c3cccc(Cl)c3)cc2/C=C2\C(=N)N(c3ccccc3)N=C2N)cc1`, the growth in the assay on NCI-H23 lung was 51.2%; in the assay on NCI-H226 lung, 40.8%; in the assay on NCI-H322M lung, 44.9%; with HOP-62 NSCLC it was 65.8%; with NCI-H460 lung, 6.92% (active); with HOP-92 NSCLC, 96.2%. The growth in the assay with NCI-H522 lung was 51.5%; in the assay on A549/ATCC NSCLC, 36.6%; with 786-0 renal it was 29.1%; in the assay on DU-145 prostate, 37.6%; in the assay on K-562 leukemia it was 1.77% (active); in the assay on MALME-3M melanoma, 28.8%. For the same compound, the growth was 59% in the assay with MDA-MB-231 breast; 85% in the assay on RXF 393 renal; 47.8% in the assay on SF-268 CNS; -12.8% (active) with SF-539 CNS; 58.4% in the assay on UACC-257 melanoma; 5.51% (active) with M14 melanoma.
In the case of `Cc1c(O)c(=O)n(-c2ccccc2)n1C`, the growth in the assay on NCI-H23 lung was 101%; in the assay with NCI-H226 lung it was 100%; in the assay with NCI-H322M lung it was 108%; in the assay on HOP-62 NSCLC, 100%; with NCI-H460 lung, 118%; in the assay on HOP-92 NSCLC, 96.3%. The growth is 110% in the assay with NCI-H522 lung; 105% in the assay with A549/ATCC NSCLC; 101% in the assay on 786-0 renal; 116% in the assay on DU-145 prostate; 106% with K-562 leukemia; 112% in the assay on MALME-3M melanoma. Moreover, the growth in the assay with MDA-MB-231 breast was 99.1%; with RXF 393 renal, 124%; in the assay with SF-268 CNS, 114%; in the assay with SF-539 CNS, 97.6%; in the assay with UACC-257 melanoma it was 119%; with M14 melanoma, 100%.
`COc1cc(Nc2ccnc3ccc(Br)cc23)cc(OC)c1OC`: the growth in the assay on NCI-H23 lung is 53.8%; in the assay with NCI-H226 lung it was 78.8%; in the assay with NCI-H322M lung, 63.5%; with HOP-62 NSCLC, 23.2%; with NCI-H460 lung, 7.02% (active); with HOP-92 NSCLC it was 49%. Besides, the growth in the assay on NCI-H522 lung is -17.8% (active); in the assay on A549/ATCC NSCLC it was 37.5%; with COLO 205 colon it was 39%; in the assay on DU-145 prostate, 59.1%; in the assay on K-562 leukemia, 10.2%; in the assay on MALME-3M melanoma, 46.7%. The growth in the assay with MDA-MB-231 breast was 38%; in the assay with RXF 393 renal, 2.9% (active); with SF-268 CNS it was 47.6%; with SF-295 CNS it was 25.6%; in the assay with SF-539 CNS, 12.7%; in the assay with UACC-257 melanoma, 38.2%. Besides, the growth in the assay with M14 melanoma is 14.3%.
As to `COc1cc(C2C=C(C)N=C3SC=NN32)cc(OC)c1OC` (configuration not stated), the growth in the assay on NCI-H23 lung was 100%; in the assay with NCI-H226 lung it was 108%; with NCI-H322M lung it was 112%; in the assay with HOP-62 NSCLC, 102%; in the assay on NCI-H460 lung, 108%; in the assay on HOP-92 NSCLC, 91.4%. Besides, the growth in the assay on NCI-H522 lung is 104%; with A549/ATCC NSCLC, 101%; in the assay on 786-0 renal it was 112%; in the assay on DU-145 prostate it was 115%; in the assay with K-562 leukemia it was 108%; in the assay on MDA-MB-231 breast, 104%. Besides, the growth in the assay with RXF 393 renal was 113%; in the assay with SF-268 CNS, 111%; with SF-295 CNS, 107%; in the assay on SF-539 CNS, 99.1%; in the assay on UACC-257 melanoma, 94.8%; in the assay with M14 melanoma, 109%.
Consider `Cc1cc(C)c2c(NC(=O)Nc3ccc(Cl)c(Cl)c3)n[nH]c2n1`, for which the growth in the assay on NCI-H23 lung was 101%; in the assay on NCI-H226 lung, 108%; in the assay on NCI-H322M lung it was 91.3%; in the assay on HOP-62 NSCLC, 105%; in the assay on NCI-H460 lung it was 106%; in the assay on HOP-92 NSCLC, 117%. The growth in the assay with NCI-H522 lung was 92.6%; in the assay on A549/ATCC NSCLC, 101%; with COLO 205 colon, 106%; in the assay on DU-145 prostate, 105%; in the assay on K-562 leukemia, 91%; with MALME-3M melanoma it was 90.4%. Further, the growth in the assay on MDA-MB-231 breast is 104%; in the assay on RXF 393 renal it was 105%; in the assay with SF-268 CNS it was 103%; in the assay with SF-295 CNS, 93.4%; with SF-539 CNS it was 112%; in the assay on UACC-257 melanoma it was 110%. In the assay on M14 melanoma, the growth is 109%.
